From article PMC8384837, “Expanding the binding specificity for RNA recognition by a PUF domain” come the findings set out here.

Chain of PUM1 PUF domain R4-TPG (Q14671 828-1176 N971T/H972P/Q975G): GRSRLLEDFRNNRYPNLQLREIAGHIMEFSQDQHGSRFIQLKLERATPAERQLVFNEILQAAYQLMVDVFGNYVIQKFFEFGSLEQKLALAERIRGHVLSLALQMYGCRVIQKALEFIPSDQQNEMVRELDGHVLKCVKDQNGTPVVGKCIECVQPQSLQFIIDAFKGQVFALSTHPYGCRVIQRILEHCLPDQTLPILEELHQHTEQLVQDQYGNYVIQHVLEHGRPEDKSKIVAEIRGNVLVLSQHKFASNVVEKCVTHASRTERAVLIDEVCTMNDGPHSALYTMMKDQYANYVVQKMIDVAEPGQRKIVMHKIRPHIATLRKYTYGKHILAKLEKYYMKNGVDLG
Chain of PUM1 PUF domain R1-RCS (Q14671 828-1176 S863R/R864C/Q867S): as the sequence (Q14671 828-1176 N971T/H972P/Q975G) above, with S36R, R37C, Q40S, T144N, P145H, G148Q counted along it
Chain of PUM1 PUF domain R5-FRR (Q14671 828-1176 C1007F/Q1011R): as the sequence (Q14671 828-1176 N971T/H972P/Q975G) above, with T144N, P145H, G148Q, C180F, Q184R counted along it
Chain of PUM1 PUF domain R4-SPW (Q14671 828-1176 N971S/H972P/Q975W): as the sequence (Q14671 828-1176 N971T/H972P/Q975G) above, with T144S, G148W counted along it

In the first test the target is PUM1 PUF domain R4-TPG (Homo sapiens, UniProt Q14671 828-1176, N971T;H972P;Q975G). Kind of test: yeast three-hybrid, YBZ-1, SC-Leu-His + 0.5 mM 3-AT, 4 days. Conditions: tags: N-Gal4 AD-HA kept; label: inside an RPR1-promoter hybrid RNA with tandem MS2 sites; ssRNA. In short, it runs like this:
(§1)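 A centromeric plasmid in strain YBZ-1 co-expressed Pumilio-1 PUF domain libraries, randomized at the three base-contacting residues of each repeat, with matching RNA elements; the strain carries a LexA–MS2 coat fusion and a HIS3 reporter. After four days on SC-Leu (input) or SC-Leu-His + 0.5 mM 3-AT (selection), the repeat regions were PCR-amplified and Illumina-sequenced. The interaction score is the log change in variant frequency from input to selection, using log2 and a pseudocount of 1 where absent.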
With “GGCUAGAACUAGUGGAUCCCCCGGCGCCCGGCGGCUCGAGCCCGGGUAAGUGUAAAUAGUCUGCAUGCCGCCGGGCGCCAUGCCUGCAGGUCGACUCUAGAAAACAUG”, the binding signal is 3.31 log2 enrichment (interaction score).
Take “GGCUAGAACUAGUGGAUCCCCCGGCGCCCGGCGGCUCGAGCCCGGGUAAGUGUACAUAGUCUGCAUGCCGCCGGGCGCCAUGCCUGCAGGUCGACUCUAGAAAACAUG”: the binding signal was 3.87 log2 enrichment (interaction score).
Still for that read-out and setting: to “GGCUAGAACUAGUGGAUCCCCCGGCGCCCGGCGGCUCGAGCCCGGGUAAGUGUAUAUAGUCUGCAUGCCGCCGGGCGCCAUGCCUGCAGGUCGACUCUAGAAAACAUG” belongs 4.15 log2 enrichment (interaction score).

The next test concerns the target PUM1 PUF domain R1-RCS (Homo sapiens, UniProt Q14671 828-1176, S863R;R864C;Q867S). The description is as above. As to conditions: tags: N-Gal4 AD-HA kept; label: inside an RPR1-promoter hybrid RNA with tandem MS2 sites; ssRNA. In outline: as §1
Regarding “GGCUAGAACUAGUGGAUCCCCCGGCGCCCGGCGGCUCGAGCCCGGGUAAGUGUAAAUGGUCUGCAUGCCGCCGGGCGCCAUGCCUGCAGGUCGACUCUAGAAAACAUG”, the binding signal is 1.75 log2 enrichment (interaction score).
As for “GGCUAGAACUAGUGGAUCCCCCGGCGCCCGGCGGCUCGAGCCCGGGUAAGUGUAAAUUGUCUGCAUGCCGCCGGGCGCCAUGCCUGCAGGUCGACUCUAGAAAACAUG”, the binding signal is 3.23 log2 enrichment (interaction score).
Same read-out and setting: the same measure for “GGCUAGAACUAGUGGAUCCCCCGGCGCCCGGCGGCUCGAGCCCGGGUAAGUGUAAAUCGUCUGCAUGCCGCCGGGCGCCAUGCCUGCAGGUCGACUCUAGAAAACAUG”: 3.49 log2 enrichment (interaction score).

For the next test, the target named is PUM1 PUF domain R5-FRR (Homo sapiens, UniProt Q14671 828-1176, C1007F;Q1011R). The test is described as above. Conditions: tags: N-Gal4 AD-HA kept; label: inside an RPR1-promoter hybrid RNA with tandem MS2 sites; ssRNA. In outline:
as §1
As for “GGCUAGAACUAGUGGAUCCCCCGGCGCCCGGCGGCUCGAGCCCGGGUAAGUGUUAAUAGUCUGCAUGCCGCCGGGCGCCAUGCCUGCAGGUCGACUCUAGAAAACAUG”, the binding signal was 3.38 log2 enrichment (interaction score).
For the sequence “GGCUAGAACUAGUGGAUCCCCCGGCGCCCGGCGGCUCGAGCCCGGGUAAGUGUCAAUAGUCUGCAUGCCGCCGGGCGCCAUGCCUGCAGGUCGACUCUAGAAAACAUG”, the binding signal is 4.1 log2 enrichment (interaction score).
Take “GGCUAGAACUAGUGGAUCCCCCGGCGCCCGGCGGCUCGAGCCCGGGUAAGUGUAAAUAGUCUGCAUGCCGCCGGGCGCCAUGCCUGCAGGUCGACUCUAGAAAACAUG”: the binding signal was 1.31 log2 enrichment (interaction score).

The target in another test is PUM1 PUF domain R4-SPW (Homo sapiens, UniProt Q14671 828-1176, N971S;H972P;Q975W). The description is as above. Conditions: tags: N-Gal4 AD-HA kept; label: inside an RPR1-promoter hybrid RNA with tandem MS2 sites; ssRNA. In short, it runs like this:
as §1
As for “GGCUAGAACUAGUGGAUCCCCCGGCGCCCGGCGGCUCGAGCCCGGGUAAGUGUAAAUAGUCUGCAUGCCGCCGGGCGCCAUGCCUGCAGGUCGACUCUAGAAAACAUG”, the binding signal is 3.13 log2 enrichment (interaction score).
Same read-out and setting: the same measure for “GGCUAGAACUAGUGGAUCCCCCGGCGCCCGGCGGCUCGAGCCCGGGUAAGUGUACAUAGUCUGCAUGCCGCCGGGCGCCAUGCCUGCAGGUCGACUCUAGAAAACAUG”: 0.34 log2 enrichment (interaction score); for “GGCUAGAACUAGUGGAUCCCCCGGCGCCCGGCGGCUCGAGCCCGGGUAAGUGUAUAUAGUCUGCAUGCCGCCGGGCGCCAUGCCUGCAGGUCGACUCUAGAAAACAUG”: 2.59 log2 enrichment (interaction score).
